# Compound activity from PubChem BioAssay.
# JMJD2A Tudor: blocks the human JMJD2A Tudor domain; AlphaScreen JMJD2A-Tudor / H3K4me3 peptide binding; Potency, µM (top dose mostly 114 µM), for inactives: at the top dose activity change, negative = inhibition, most hits filed as inhibitors; hit rate 4.4% among 390,000; note: % is set by controls: 0 for no effect and ±100 for the full control effect; nearly all actives have a fitted effect of over 50% in size
# G9a block: G9a (human) methyltransferase inhibition. Potency, µM (series often up to 102 µM), without a hit: top-dose activity, negative = inhibition, hits mostly inhibitors. hit rate 8.8% among 350,000. Q96KQ7. G9a H3K9 monomethylation, AlphaScreen, 2 h; note: % is set by controls: 0 for no effect and ±100 for the full control effect; nearly all actives have a fitted effect of over 75% in size
# Target sequence (Q96KQ7 913-1193 limits assumed): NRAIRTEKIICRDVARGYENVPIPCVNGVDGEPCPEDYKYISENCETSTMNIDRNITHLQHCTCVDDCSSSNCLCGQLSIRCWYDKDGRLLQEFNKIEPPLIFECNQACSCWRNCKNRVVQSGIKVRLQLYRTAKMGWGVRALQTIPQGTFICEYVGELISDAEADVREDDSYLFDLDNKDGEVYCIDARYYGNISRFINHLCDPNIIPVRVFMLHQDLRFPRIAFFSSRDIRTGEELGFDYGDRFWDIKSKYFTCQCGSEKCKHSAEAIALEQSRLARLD
#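 G9a (20 nM) was preincubated 15 min with compound, then reacted 2 h at room temperature with 500 nM biotin-H3K9 peptide and 20 µM SAM. Monomethyl-H3K9 detected by AlphaScreen using anti-H3K9me1 antibody.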
# BAZ2B block: inhibitors of human BAZ2B bromodomain. hit rate 4.4% among 360,000. AlphaScreen BAZ2B-H3K14Ac peptide displacement. Potency, µM (doses to about 114 µM), for the others: at the top dose activity change, negative = inhibition, usual class: inhibitors. Q9UIF8. AID 504333; note: % is set by controls: 0 for no effect and ±100 for the full control effect; nearly all actives have a fitted effect of over 60% in size
#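 Inhibition is scored as reduced AlphaScreen emission. The BAZ2B/b-H3(5-23)K14Ac complex (50 nM each) in PBS pH 7.4, 0.01% Tween-20 meets compound (up to 110 uM) for 30 min at RT before bead addition.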
# HP1b chromo inh: blocks HP1-beta chromodomain binding to methylated histone tails; hit rate 0.56% among 390,000; AlphaScreen HP1-beta / biotin-H3K9me3 peptide binding; AID 540317; Potency, µM (series often up to 114 µM), without a hit: at the top dose activity change, negative = inhibition, usual class: inhibitors; note: nearly all actives have a fitted effect of over 70% in size
# Target sequence (P83916 whole entry, looked up): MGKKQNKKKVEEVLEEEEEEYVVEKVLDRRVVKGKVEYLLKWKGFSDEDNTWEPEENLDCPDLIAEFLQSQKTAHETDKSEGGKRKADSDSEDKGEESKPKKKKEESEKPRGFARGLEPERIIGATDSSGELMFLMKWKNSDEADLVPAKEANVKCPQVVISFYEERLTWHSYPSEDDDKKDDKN
#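 AlphaScreen: HP1-beta (50 nM) preformed 30 min with biotin-H3(1-18)K9me3 peptide (50 nM) in PBS pH 7.4, 0.01% Tween-20. Compound added for 30 min at RT, then streptavidin donor/nickel chelate acceptor beads (10 ug/mL) for 30 min.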
# L3MBTL1 block: inhibitors of human L3MBTL1; Q9Y468; AlphaScreen L3MBTL1–H3K9me1 peptide binding; Potency, µM (highest dose often 57.1 µM), without a hit: top-dose activity, negative = inhibition, usual class: inhibitors; hit rate 0.66% among 230,000; AID 485360; note: % is set by controls: 0 for no effect and ±100 for the full control effect; nearly all actives have a fitted effect of over 60% in size
#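 AlphaScreen proximity signal between nickel-chelate acceptor and streptavidin donor beads (final 10 ug/mL) reports binding of 50 nM L3MBTL1 to 75 nM biotin-H3 K9me1 peptide; complex incubated with compounds 30 min at room temperature; cefsulodin titration as control.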
# * marks the source's active call; other numbers are inactive results; ? = inconclusive; . = no result shown; ! = not confirmed by another sample; [ ] = dose if it differs, or a comment. This is a sample that favours compounds with a hit; in the whole collection about 11% have one here. Calls come from the whole dose curve; as a rule, active = well fitted inhibition curve with a large enough effect; inconclusive = small, poorly fitted or top-dose-only effect; inactive = no such curve, though single readings can be large or run the other way. Potency is the fitted concentration of half-maximal effect.
SMILES,JMJD2A Tudor,G9a block,BAZ2B block,HP1b chromo inh,L3MBTL1 block
COCCCNC(=O)CCSc1ccc(Cl)cc1,-6.8%,21.0%,28.2%,20.0%,2.6%
O=C1CC(N2CCCCCC2)C(=O)N1c1ccc(F)cc1 (stereo not drawn),-4.8%,11.2µM*,-17.8%,34.6%,-3.7%
CCCC(C)c1nnc(NC(=O)C2CCCO2)s1 (stereo not drawn),-12.5%,?,-1.4%,-21.1%,-6.2%[11.4 µM]
COc1cc(-c2nc(=S)[nH][nH]2)cc(OC)c1OC,3.55µM*,0.562µM*,50.1µM*,?,10.2%
c1ccc(-c2ccc3ccccc3n2)cc1,48.3%,.,.,88.5%,.
Oc1ccc(O)c(/C(=N/Nc2ccccc2)c2ccccc2)c1,.,1.26µM*,44.7µM*,.,.
Cc1ccccc1N(CC(=O)N/N=C/c1cc(Br)c(C)o1)S(C)(=O)=O,-24.3%,?,?,-9.5%,-4.9%
C#CCOCCOCCOCCNc1nc(N2CCN(C(=O)[C@H](CCC(=O)O)n3cc([C@@H](N)[C@H](C)CC)nn3)CC2)nc(N2CCN(C(=O)[C@H](CCC(=O)O)n3cc([C@@H](N)CC(N)=O)nn3)CC2)n1,56.2µM*,.,.,19.7%,-17.7%
CCn1nc(C)c(CCN(C)C(=O)Nc2cc(C)cc(C)c2)c1C,0.3%,8.5%[12.7 µM],-12.2%,?,.
Cc1ccccc1C(=O)Nc1ccc(N2CCCC2)cc1,28.2µM*,3.16µM*,?,-12.7%,-12.7%
Cn1cc(C(=O)NCCc2ccc(Cl)cc2)c(=O)c2cc(S(=O)(=O)N3CCOCC3)ccc21,-3.7%,6.4%[59 µM],.,29.9%,.
COc1cccc(CNCC(=O)NC(=O)NC2CCCC2)c1,22.4µM*,.,.,?,2.5%
COc1cc(OC)cc(C(=O)N2CCN(Cc3ccccc3[N+](=O)[O-])CC2)c1,-6.0%[11.4 µM],7.94µM*,20µM*,?,-6.6%
O=C1C(=O)N(CCN2CCOCC2)C(c2ccc(Cl)cc2)/C1=C(/O)c1ccc(S(=O)(=O)N2CCOCC2)cc1 (stereo not drawn),-3.5%,56.2µM*,23.8%,54.0%,.
COCCN1C(=O)N(c2cccc(OC)c2)C(=O)C1CC(=O)Nc1ccccc1 (stereo not drawn),0.3%,-2.4%[59 µM],3.8%,50.0%,.
COc1ccc(NC(=S)NCc2ccc(S(N)(=O)=O)cc2)c(OC)c1,-4.3%,7.08µM*,4.6%,-11.3%,6.8%
COC(=O)c1ccc(C(=O)OC)c(NC(=O)N2CC3CCCN3c3ccccc32)c1 (stereo not drawn),?,14.1µM*,25.1µM*,-17.1%,.
COc1ccc(C(O)(CCN2CCCCC2)C2CCCCC2)cc1 (stereo not drawn),-13.2%,50.1µM*,-1.0%,27.7%,.
CCOC(=O)CSc1nc(N)c2c3c(sc2n1)CCCC3,1.3%,70.8µM*,9.1%,21.8%,.
Cc1ccc(C)c(NC(=S)c2ccccn2)c1,79.4µM*,?,20µM*,6.31µM*,?
CCN(CC)C(=O)CSc1nc(-c2ccccc2)cc(-c2ccc(OC)cc2)c1C#N,3.4%,-40.2%[59 µM],0.7%,19.8%,.
Cc1ccc(NC(=O)Nc2nnc(SCC(=O)N(C(C)C)C(C)C)s2)cc1,-0.3%,4.8%[59 µM],3.1%,34.6%,.
CCC(=O)/C=C1/Sc2ccccc2N1CC,?,8.91µM*,-8.6%,-14.1%,-2.5%
Cc1ccc(N2C(=O)c3ccccc3C2=O)c(C)c1,-4.1%,.,.,.,.
Fc1ccccc1SCc1nnc(-c2ccccc2Br)o1,11.2µM*,-10.2%,83.7%,-10.5%,56.9%
SMILES,JMJD2A Tudor,G9a block,BAZ2B block,HP1b chromo inh,L3MBTL1 block
Cc1nc2ccccc2n1CCc1nc2c3ccccc3nc(=S)n2[nH]1,63.1µM*,14.1µM*,-3.3%,15.2%,.
Cc1cc(C)n(C(=O)CNC(=O)c2ccco2)n1,-24.4%,70.8µM*,2.6%,19.7%,5.3%
CCOc1ccc(NC(=O)CC2C(=O)N(c3ccccc3)C(=O)N2Cc2ccc3c(c2)OCO3)cc1 (stereo not drawn),-21.2%,7.5%[59 µM],-15.2%,9.1%,.
CCN1C(=O)/C(=C2/Sc3ccccc3N2CC)S/C1=N\c1ncn[nH]1,-25.9%,-28.0%,?,39.0%,-17.4%
CN1C(C(=O)Nc2ccc(F)cc2F)=CC(c2cccs2)=NS1(=O)=O,-17.6%,?,5.6%,53.5%,-7.7%
C#C[C@]1(O)CC[C@H]2[C@@H]3CCC4=CCCC[C@@H]4[C@H]3C(=C)C[C@@]21CC,.,5.5%[12.7 µM],.,.,.
CCc1ccc(-n2c(C)nc3cc(C(=O)NCc4cccnc4)ccc32)cc1,-30.5%,50.1µM*,-22.3%,22.3%,-1.6%
Cc1ccc(CNS(=O)(=O)c2cc3c(cc2Cl)NC(=O)CO3)o1,-20.5%,1.1%[59 µM],23.2%,32.0%[57 µM],.
Clc1ccccc1N1CCN(c2ncnc3c2c(-c2ccccc2)cn3-c2ccccc2)CC1,-28.7%,-21.0%[59 µM],-29.5%,13.3%,.
COc1ccc(NC(=O)c2cc3c(=O)n(Cc4cccs4)ccc3nc2C)c(OC)c1,-33.0%,-14.7%[59 µM],-32.1%,37.5%,.
COc1cc(CN2CCN(Cc3ccc4cc(F)ccc4n3)CC2CCO)cc(OC)c1 (stereo not drawn),-26.0%,-6.5%,-4.3%,20.8%,-3.3%
O=C(CNC(=O)c1ccccc1)NCC(=O)OCC(=O)c1ccc2ccccc2c1,-10.0%[57.1 µM],.,.,16.8%[57 µM],.
C=CCNc1ccc(N2C(=O)CCCC2=O)cc1[N+](=O)[O-],-5.7%,8.1%[2.33 µM],1.8%,24.4%,.
COc1ccc(CCN(C)C/C=C/c2ccccc2[N+](=O)[O-])cc1OC,22.4µM*,.,?,-18.0%,-4.7%
CCc1cccc(NC(=O)c2nc(-c3ccncc3)no2)c1,-16.4%,-36.3%[59 µM],-29.5%,33.2%,.
CCOC(=O)Cn1nc(C)c(NC(=O)COc2ccc(Cl)cc2C)c1C,-10.4%,0.4%[59 µM],-33.7%,4.9%,.
Cc1ccc2nc(-c3ccccc3)cc(C(=O)N3CCN(c4ccccc4O)CC3)c2c1,?,50.1µM*,-31.7%,-17.5%,-10.1%
COc1ccccc1CC(=O)NCc1ccc2c(c1)OCO2,-18.0%,-12.2%[12.7 µM],-8.2%,25.7%,8.6%
c1ccc2[nH]c(SN3CCOCC3)nc2c1,.,?,20µM*,.,-1.3%
